# Values joined by “and” are separate entries in the source; they are usually repeats but may differ in a detail not shown here. Equal values may be shown once. Results filed as inconclusive are left out. Active and inactive are the calls of the source. The calls were made as follows, unless noted: active = hit-call score of the fitted dose curve at least 0.9, where 1 is the maximum; inconclusive = response in the unintended direction; inactive = score below 0.9.
# What was measured:
# [1] = VALA_TUBIPS_Antagonist_CellCount: Viability Assessment in the VALA Sciences human iPS-derived Endothelial Tubule Formation (TUBIPS) Antagonism Assay (AID 2284335)
# Procedure: VALA_TUBIPS_Agonist is a cell-based, multiplexed assay that uses human iPS-derived endothelial cells (iPSC). Measurements were taken 72 hours after chemical dosing in a 96-well plate.VALA_TUBIPS_Antagonist_CellCount is the one of two assay components measured from the VALA_TUBIPS_Antagonist assay. It is designed to make measurements of viability, a form of viability reporter, as detected with fluorescence intensity signals by HCS Fluorescent Imaging technology. Data from the assay component VALA_TUBIPS_Antagonist_CellCount was analyzed at the endpoint, VALA_TUBIPS_Antagonist_CellCount, in the positive analysis fitting direction relative to DMSO as the negative control and baseline of activity. Using a type of viability reporter, loss-of-signal activity can be used to understand viability. To generalize the intended target to other relatable targets, this assay endpoint is annotated to the cell cycle intended target family, where the subfamily is cell count.
# […]
# [2] = VALA_MIGHUV1_ScratchOnly_WoundArea: VALA Sciences human Umbilical Vein Endothelial Cell Migration (MIGHUV) Assay, Area of Scratch Wound Inhibited Recovery (AID 2284336)
# How it was run: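 Wound area remaining after 24 h recovery imaged by Hoechst nuclear fluorescence in scratched HUVEC cultures, chemicals added within 30 min of scratching across a 6-point series. Gain of signal fitted against 0.1% DMSO; cytochalasin D positive control.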
# [3] = VALA_TUBHUV_Agonist_TubuleLength: VALA Sciences human Umbilical Vein Endothelial Tubule Formation (TUBHUV) Agonism Assay (AID 2284337)
# How it was run: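 Tubule length quantified by CD31 immunofluorescence imaging after fixation. HUVEC-HDF co-cultures (1:3) pre-grown 3 days with 10 ng/ml VEGF, then dosed 3 days in VEGF medium; 0.1 % DMSO vehicle baseline.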
# [4] = VALA_TUBIPS_Agonist_CellCount: Viability Assessment in the VALA Sciences human iPS-derived Endothelial Tubule Formation (TUBIPS) Agonism Assay (AID 2284338)
# [5] = CCTE_Mundy_HCI_iCellGluta_NOG_NeuriteLength: CCTE's Neurite Outgrowth Assay in iCellGluta cells for Neurite Length, Mundy Lab (AID 2284318)
# How it was run: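 Automated high-content imaging of betaIII-tubulin (Alexa Fluor-488) and Hoechst-stained cells gave neurite length, normalized to the DMSO baseline.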
# [6] = tested on: TTR (gene 7276); test: CCTE_GLTED_hTTR_0.5uM: CCTE's human Transthyretin (hTTR) Inhibition Assay, with 0.5uM TTR, Great Lakes Toxicology and Ecology Division (GLTED) Lab (AID 2284320; active = hit-call score of the fitted dose curve at least 0.9, where 1 is the maximum; inactive = score below 0.9)
# How it was run: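 Probe (ANSA) displacement from 0.5 uM human transthyretin was followed by fluorescence (ex 380, em 475) after a 2 h incubation with chemical. Activity was scored as signal loss and fitted positively relative to DMSO.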
# [7] = CCTE_Mundy_HCI_iCellGluta_NOG_NeuronCount: CCTE's Neurite Outgrowth Assay in iCellGluta cells for Neuron Count, Mundy Lab (AID 2284340);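 also: cells fixed about 48 h after compound addition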
# How it was run: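 Neuron count read by automated high-content imaging of Hoechst 33342 and betaIII-tubulin/Alexa Fluor-488 labelling in human iPSC glutamatergic neurons. Activity fitted relative to DMSO.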
# [8] = CCTE_Mundy_HCI_iCellGluta_NOG_NeuriteCount: CCTE's Neurite Outgrowth Assay in iCellGluta cells for Neurite Count, Mundy Lab (AID 2284342);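 also: chemical exposure about 48 hours starting 2 hours after plating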
# [9] = tested on: SERPINA7 (gene 6906); test: CCTE_GLTED_hTBG: CCTE's human Thyroxine-binding Globulin (TBG) Inhibition Assay, Great Lakes Toxicology and Ecology Division (GLTED) Lab (AID 2284343);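 also: active chemicals lower fluorescence versus DMSO baseline by displacing probe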
# How it was run: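 Cell-free displacement of the fluorescent probe ANSA from human thyroxine-binding globulin after 2 h exposure. Read-out at ex 380/em 475 nm; DMSO baseline.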
# [10] = CCTE_Deisenroth_DEVTOX-GLR_legacy_CellCount: (Legacy) Viability Assessment in CCTE's DevTox GLR-Endo Assay, Deisenroth Lab (AID 2284331; active = hit-call score of the fitted dose curve at least 0.9, where 1 is the maximum; inactive = score below 0.9); settings: actives raise or lower the signal
# How it was run: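 Seed RUES2-GLR 24 h; differentiate 48 h, dosing at 0 and 24 h; fix, stain nuclei; image 5 fields/well; count nuclei. Conc. 1 nM - 200 uM, single technical replicate, n=4 experiments; bidirectional fit vs 0.2% DMSO.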
# [11] = tested on: SRY-box transcription factor 17 (SOX17) Protein Expression, Deisenroth Lab, SOX17 (gene 64321); test: CCTE_Deisenroth_DEVTOX-GLR_legacy_Sox17: (Legacy) CCTE's DevTox GLR-Endo Assay Evaluation of SRY-box transcription factor 17 (SOX17) Protein Expression, Deisenroth Lab (AID 2284341; active = hit-call score of the fitted dose curve at least 0.9, where 1 is the maximum; inactive = score below 0.9); settings: actives raise or lower the signal
# How it was run: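 Using the RUES2-GLR line, compounds are tested as 10-point series during 48-h defined-media differentiation. Sox17 reporter fluorescence per cell determines positivity; endpoint is percentage positive, analysed bidirectionally versus DMSO baseline.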
# [12] = tested on: Brachyury (BRA) Protein Expression, Deisenroth Lab, TBXT (gene 6862); test: CCTE_Deisenroth_DEVTOX-GLR_legacy_Bra: (Legacy) CCTE's DevTox GLR-Endo Assay Evaluation of Brachyury (BRA) Protein Expression, Deisenroth Lab (AID 2284329; active = hit-call score of the fitted dose curve at least 0.9, where 1 is the maximum; inactive = score below 0.9)
# How it was run: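 High-content imaging of fixed RUES2-GLR cells after a 48-hour differentiation with two compound exposures yields percent cells whose Bra signal exceeds pluripotent control median by 5x BMAD; values are baseline-corrected to DMSO.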
# [13] = tested on: IYD (gene 389434); test: CCTE_GLTED_hIYD: CCTE's human Iodotyrosine Deiodinase (xIYD) Inhibition Assay, Great Lakes Toxicology and Ecology Division (GLTED) Lab (AID 2284317);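 also: cell-free human IYD enzyme made in baculovirus insect cells; iodide freed from monoiodotyrosine measured by cerium arsenite color change at 420 nm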
# How it was run: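 In the IYD assay, iodide released from MIT by insect-cell-expressed human enzyme was quantified after 3 h via Sandell-Kolthoff rate at 420 nm, with plate-wise normalization to MNT and solvent controls.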
# [14] = CCTE_Deisenroth_5AR_NBTE_donor: CCTE's 5alpha-reductase NanoBRET Target Engagement Assay […], Deisenroth Lab (AID 2284319; active = hit-call score of the fitted dose curve at least 0.9, where 1 is the maximum; inactive = score below 0.9); settings: actives raise or lower the signal
# How it was run: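 In this secondary endpoint, donor luminescence from SRD5A2-NanoLuc in transfected HEK293T flags artifacts. Test chemical (10 nM - 29.9 uM) is present five hours, tracer the last two; mock-tracer wells run plate-matched; data fitted bidirectionally against DMSO.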
# [15] = CCTE_Deisenroth_5AR_NBTE_acceptor: CCTE's 5alpha-reductase NanoBRET Target Engagement Assay - Autofluorescence Screen, Deisenroth Lab (AID 2284321; active = hit-call score of the fitted dose curve at least 0.9, where 1 is the maximum; inactive = score below 0.9;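 also: compound fluorescence in the acceptor channel under 460 nm excitation flags autofluorescence artifacts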); settings: actives raise or lower the signal
# How it was run: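 Autofluorescence check: ToxCast chemicals, nominal 100 uM, excitation 460 nm, n=3 runs. Acceptor fluorescence endpoint, bidirectional fit relative to DMSO. Parent assay in HEK293T, 5 h post-dose.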
# [16] = tested on: SRD5A2 (gene 6716); test: CCTE_Deisenroth_5AR_NBTE_ratio: CCTE's 5alpha-reductase NanoBRET Target Engagement Assay - Ratio, Deisenroth Lab (AID 2284322; active = hit-call score of the fitted dose curve at least 0.9, where 1 is the maximum; inactive = score below 0.9); settings: actives raise or lower the signal
# How it was run: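 HEK293T cells transiently expressing an SRD5A2-NanoLuc fusion (20 h post-transfection) were exposed to test chemical (10 nM - 29.9 uM, 8 points) for 3 h, then testosterone tracer for a further 2 h. Acceptor/donor BRET ratio was fitted bidirectionally against DMSO baseline.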
# [17] = VALA_MIGHUV1_ScratchOnly_CellCount: Viability Assessment in the VALA Sciences human Umbilical Vein Endothelial Cell Migration (MIGHUV) Assay, Scratch Wound Inhibited Recovery (AID 2284327)
# How it was run: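 Hoechst-stained nuclei in the scratch wound were counted by high-content imaging after a 24 h recovery period. Scratched HUVEC monolayers received 6-point concentration series, triplicate, in 0.1% DMSO, fit against DMSO.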
# [18] = TAMU_PeakParms_SingleDonor1434_Asystole: Texas A&M University (TAMU) 1.5-hr Human Induced Pluripotent Stem Cell (iPSC)-derived Cardiomyocytes Calcium (Ca+2) Flux Assay for Cardiotoxicity: Asystole (quiescence of beating) (AID 2284328)
# How it was run: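 Human iPSC-derived cardiomyocytes (donor 1434) were exposed to 0.2, 1, 10 and 100 uM compound in 0.5% DMSO for 90 min at 37C. Ca2+-dye fluorescence gave average peak frequency; POD is EC95, a 95% beat-rate drop versus DMSO.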
# [19] = IUF_NPC1_cytotoxicity_72hr: Cytotoxicity Assessment at 72 hours in the Leibniz Research Institute for Environmental Medicine (IUF) Neural Progenitor Cell Proliferation Assay (NPC1) (AID 2284332);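 also: rising LDH signal means more cytotoxicity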
# How it was run: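 Cytotoxicity by LDH membrane-integrity assay on medium supernatants, fluorescence via resazurin reduction, after 3-day single exposure of primary hNPC spheres at 37C, pH 7.2-7.6 with growth factors. Fitted upward against baseline.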
# [20] = VALA_TUBHUV_Antagonist_TubuleLength: VALA Sciences human Umbilical Vein Endothelial Tubule Formation (TUBHUV) Antagonism Assay (AID 2284325)
# How it was run: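 Tubule length was imaged via CD31 immunofluorescence after a further 3-day compound exposure in 10 ng/ml VEGF, following 3-day pre-culture of HUVEC with HDF at 1:3. Vehicle 0.1% DMSO; suramin (100 uM) inhibition control.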
compound,measurement,setting,value
OCCNCCO,outcome,[1],inactive
same,outcome,[2],inactive
same,outcome,[3],inactive
same,outcome,[4],inactive
FC(F)=C(F)C(F)(F)C(F)(F)C(F)(F)C(F)(F)C(F)(F)C(F)(F)F,outcome,[5],inactive
same,AC50,[6],62.1 µM (active)
same,outcome,[7],inactive
same,outcome,[8],inactive
CCc1ccc(O)c(C(C)(C)C)c1,AC50,[9],35.3 µM (active)
NC(=O)N1c2ccccc2C=Cc2ccccc21,AC50,[10],67 µM (active)
same,AC50,[11],100 µM (active)
same,AC50,[9],30.5 µM (active)
NNC(=O)c1ccncc1,outcome,[12],inactive
same,outcome,[10],inactive
same,outcome,[11],inactive
CCCCCCCCCCCCCCCCOS(=O)(=O)O,AC50,[13],32.7 µM (active)
same,AC50,[9],2.91 µM (active)
C[C@]12C=CC(=O)C=C1CC[C@H]1[C@@H]3C[C@@H](O)[C@](O)(C(=O)CO)[C@@]3(C)C[C@H](O)[C@@]12F,AC50,[5],19.8 µM (active)
same,AC50,[8],23.7 µM (active)
O=S(=O)(O)CCC(F)(F)C(F)(F)C(F)(F)C(F)(F)C(F)(F)C(F)(F)F,AC50,[6],5.35 µM (active)
O=C(NO)C1(NS(=O)(=O)c2ccc(Oc3ccc(F)cc3)cc2)CCOCC1,outcome,[9],inactive
CCCCCCCC/C=C\CCCCCCCC(=O)OC[C@@H](O)[C@H]1OC[C@H](O)[C@H]1O,outcome,[14],inactive
same,outcome,[15],inactive
same,outcome,[16],inactive
CCCCCCCCCC,outcome,[17],inactive
same,outcome,[1],inactive
same,outcome,[2],inactive
same,AC50,[4],7.79 µM (active)
c1ccc2cc3ccccc3cc2c1,outcome,[5],inactive
same,outcome,[18],inactive
same,outcome,[7],inactive
same,outcome,[8],inactive
C=CCc1cc(S(=O)(=O)c2ccc(O)c(CC=C)c2)ccc1O,AC50,[9],1.47 µM (active)
CC(C)C(=O)Nc1ccc([N+](=O)[O-])c(C(F)(F)F)c1,outcome,[9],inactive
CCCCCOC(C)=O,outcome,[14],inactive
same,outcome,[15],inactive
same,outcome,[16],inactive
NC(=O)NN=Cc1ccc([N+](=O)[O-])o1,AC50,[13],74.4 µM (active)
OC(O)(C(F)C(O)(O)C(F)(F)F)C(F)(F)F,outcome,[5],inactive
same,outcome,[7],inactive
same,outcome,[8],inactive
Cn1cc[nH]c1=S,outcome,[5],inactive
same,outcome,[17],inactive
same,outcome,[19],inactive
same,outcome,[1],inactive
same,outcome,[2],inactive
same,outcome,[3],inactive
same,outcome,[4],inactive
same,outcome,[7],inactive
same,outcome,[8],inactive
O=C(Cl)C(F)(F)C(F)(F)C(F)(F)C(=O)Cl,outcome,[5],inactive
same,outcome,[7],inactive
same,outcome,[8],inactive
CCCC(CCC)C(=O)O,outcome,[20],inactive
same,outcome,[18],inactive
same,outcome,[12],inactive
same,outcome,[10],inactive
same,outcome,[1],inactive
same,outcome,[11],inactive
CCN(CC)C(=S)SSC(=S)N(CC)CC,AC50,[14],50 µM (active)
same,AC50,[15],39.6 µM (active)
same,AC50,[16],50 µM (active)
same,outcome,[18],inactive
same,outcome,[1],inactive
same,outcome,[2],inactive
same,outcome,[3],inactive
same,outcome,[4],inactive
same,AC50,[9],11.7 µM (active)
FC(F)(F)C(F)(F)C(F)(F)C(F)(F)C(F)(F)C(F)(F)I,outcome,[5],inactive
same,outcome,[8],inactive
COc1cc2c(c(OC)c1OC)-c1ccc(OC)c(=O)cc1[C@@H](NC(C)=O)CC2,outcome,[18],inactive
O=S(=O)(O)c1ccc(N=Nc2c(O)ccc3cc(S(=O)(=O)O)ccc23)cc1,AC50,[14],36.5 µM (active)
same,outcome,[15],inactive
same,AC50,[16],61.8 µM (active)
Nc1ccn([C@@H]2O[C@H](CO)[C@@H](O)[C@@H]2O)c(=O)n1,AC50,[5],741 nM (active) and 1.09 µM (active)
same,AC50,[12],0.152 µM (active)
same,AC50,[10],0.259 µM (active)
same,outcome,[19],inactive
same,AC50,[7],415 nM (active) and 814 nM (active)
same,AC50,[11],0.554 µM (active)
same,AC50,[8],959 nM (active) and 1.04 µM (active)
OC[C@H]1O[C@@](CO)(O[C@H]2O[C@H](CO)[C@@H](O)[C@H](O)[C@H]2O)[C@@H](O)[C@@H]1O,outcome,[18],inactive

# Source: PubChem BioAssay (EPA / NIEHS)
